Active and inactive are the calls of the source. Rule for the calls: active = hit-call score of the fitted dose curve at least 0.9, where 1 is the maximum; inactive = score below 0.9.

We go through 13 compounds from PubChem BioAssay (EPA / NIEHS).

Assay [1] can be described thus: APR_HepG2_CellLoss_1hr: Apredica 1-hour HepG2 Assay for Cell Loss (AID 2282668).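 Note: curves fitted both ways against DMSO so gain or loss of cells counts.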 The settings on record: high-content imaging. The procedure, abridged:
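HepG2 cells were treated for 1 h with compound at 0.39–200 uM, in duplicate, in 0.5% DMSO. After formaldehyde fixation, Hoechst 33342-stained nuclei were imaged on an ArrayScan to count cells. Data were fitted bidirectionally versus DMSO.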

Assay [2] is described as follows: APR_HepG2_NuclearSize_1hr: Apredica 1-hour HepG2 Assay for Nuclear Size (AID 2282670). Conditions: high-content imaging, actives raise or lower the signal. The procedure, abridged: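 HepG2 cells dosed 1 hr with 0.39–200 uM compound (0.5% DMSO), formaldehyde-fixed, Hoechst 33342-stained and imaged at 20x; nuclear diameter from nuclear stain, fitted bidirectionally against DMSO.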

Assay [3] is described as follows: APR_HepG2_P-H2AX_1hr: Apredica 1-hour HepG2 Assay for H2AX Phosphorylation (AID 2282673). The settings on record: high-content imaging, actives raise or lower the signal. Summed up:
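HepG2 dosed 1 hr at 0.39-200 uM (0.5% DMSO final), duplicate. Fixed in 3.7% formaldehyde, Triton permeabilized, immunostained for phospho-histone H2A.x (1:200) with Hoechst 33342; ArrayScan 20x imaging, bidirectional fit vs DMSO.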

The nature of assay [4]: APR_HepG2_MitoMembPot_1hr: Apredica 1-hour HepG2 Assay for Mitochondrial Membrane Potential (AID 2282675). Conditions: imaging, actives raise or lower the signal. Summed up: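 HepG2 cells dosed 1 hour with 0.39–200 uM compound in duplicate, 0.5% DMSO final. MitoTracker Red CMXRos (250 nM, 30 min) loaded before formaldehyde fixation; fluorescence quantified by high-content imaging, bidirectional fitting versus DMSO.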

Assay [5] is described as follows: APR_HepG2_CellCycleArrest_24hr: Apredica 24-hour HepG2 Assay for Cell Cycle Arrest (AID 2282905).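 Note: cell cycle arrest scored as ratio of 2N to 4N nuclear DNA content.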 Conditions: imaging, actives raise or lower the signal. The procedure, abridged: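 HepG2, 24 hr dosing, 10-pt 0.39–200 uM in duplicate, 0.5% DMSO. Fixed 3.7% formaldehyde, permeabilized 0.5% Triton X-100, Hoechst 33342 2 ug/mL. Imaged 20x; nuclear DNA content quantified; bidirectional fit vs DMSO.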

The nature of assay [6]: APR_HepG2_StressKinase_1hr: Apredica 1-hour HepG2 Assay for Stress Kinase (AID 2282906). Conditions: HepG2 stress kinase (phospho-c-Jun) imaging, actives raise or lower the signal. The procedure, abridged:
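HepG2 cells dosed 0.39-200 uM (0.5% DMSO) for 1 h, then formaldehyde-fixed. Stress kinase read by phospho-c-Jun immunofluorescence using high-content imaging; bidirectional fit vs DMSO.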

Assay [7] is described as follows: APR_HepG2_MitoMass_1hr: Apredica 1-hour HepG2 Assay for Mitochondrial Mass (AID 2282674). Conditions: high-content imaging, actives raise or lower the signal. Summed up: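 HepG2 cells dosed 1 hr with 0.39-200 uM compound (0.5% DMSO), duplicate wells. Mitochondria stained with 250 nM MitoTracker Red CMXRos for 30 min before formaldehyde fixation, imaged at 20x by ArrayScan; bidirectional fit versus DMSO.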

For `CCCCOC(=O)[C@@H](C)Oc1ccc(Oc2ccc(C(F)(F)F)cn2)cc1`, the result in assay [1], in assay [2], in assay [3] and in assay [4] was inactive.

`CCCCOC(=O)C(C)Oc1ccc(Oc2ccc(C(F)(F)F)cn2)cc1` (stereo unspecified): the outcome in assay [1], in assay [2], in assay [3] and in assay [4] was inactive.

For `O=C(c1ccc(O)cc1O)c1ccc(O)cc1O`, in assay [5], the call was inactive.

Turning to `C#C[C@]1(O)CC[C@H]2[C@@H]3CCC4=CC(=O)CC[C@@H]4[C@H]3CC[C@@]21CC`, the outcome in assay [5] was inactive.

For the compound `COc1nc(C)nc(NC(=O)NS(=O)(=O)c2ccccc2OCCCl)n1`, the outcome in assay [1], in assay [2], in assay [3] and in assay [4] was inactive.

For `O=C(Nc1ccc([N+](=O)[O-])cc1Cl)c1cc(Cl)ccc1O`, the call in assay [1], in assay [2] and in assay [3] was inactive. For the same compound, the AC50 (commonly the concentration giving half of the maximal activity seen) in assay [4] is 1.94 µM (active); in assay [5], 91.8 nM (active).

For the compound `OB(O)O`, the compound was called inactive in assay [1], in assay [2], in assay [3], in assay [4] and in assay [6].

Consider `COC(=O)CSc1cc(N=c2sc(=O)n3n2CCCC3)c(F)cc1Cl`, for which the call in assay [1], in assay [2], in assay [3], in assay [7], in assay [4] and in assay [6] was inactive.

`CCCCOCCOCCOCc1cc2c(cc1CCC)OCO2`: the outcome in assay [1], in assay [2], in assay [3] and in assay [4] was inactive.

With `CCOC(=O)C(C)Oc1ccc(Oc2cnc3cc(Cl)ccc3n2)cc1` (stereo unspecified), the compound was called inactive in assay [1], in assay [2], in assay [3], in assay [4], in assay [5] and in assay [6].

Turning to `O=C(O)c1ccccc1`, the compound was called inactive in assay [5].

Take `COC(=O)c1ccc(I)cc1S(=O)(=O)NC(=O)Nc1nc(C)nc(OC)n1`: the compound was classed as inactive in assay [1], in assay [2], in assay [3], in assay [4] and in assay [6].

Consider `CC(C)(c1ccc(O)cc1)c1ccc(O)cc1`, for which the outcome in assay [1], in assay [2], in assay [3], in assay [4] and in assay [5] was inactive.
